Measured values published in PubChem BioAssay.
Where “and” joins values, the source holds several entries; their conditions need not be identical. Identical values can stand only once. Results filed as inconclusive are left out. For some of these results: Results with a measured potency or affinity are listed apart. Calls of active or inactive are those of the source. Unless noted, no rule for the calls is given here.

What was measured:
[1] = molecular target: ATP-dependent translocase ABCB1 (Homo sapiens) (UniProt P08183); assay: MDR1 (ABCB1) efflux transporter inhibition, cell-based (AID 377; in the data active = fluorescence slope change above about 50%); conditions: MDR1-expressing cells, fluorescent substrate accumulation slope; stronger effect = higher value; concentration not given here
[2] = rescue of polyQ-huntingtin neuronal dysfunction in worms, whole organism, C. elegans mechanosensory neurons, N-terminal huntingtin (AID 1599); conditions: touch response, stronger effect = higher value
[3] = inhibitors of polyQ protein aggregation (AID 1604); conditions: polyglutamine-induced protein aggregation inhibition assay; stronger effect = higher value; tested at 2.5 µM
[4] = enhancers of glutamate uptake in motor neurons, MN-1 cell line (AID 1612); conditions: MN-1 motor neuron cells, stronger effect = higher value;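 also: tested at 1 µM final; 0% = mean of DMSO vehicle wells on each plate; positive means more glutamate uptake than control and negative means less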
[5] = reducers of polyQ inclusions in PC12 cells, cell-based, NGF-treated PC12, GFPQ80 (AID 1614); conditions: PC12 NGF-treated GFP-polyQ80 inclusion reduction;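 also: lower means fewer inclusions and 0 means no inclusions at all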
[6] = suppressors of polyglutamine aggregation in yeast, 75Q-TubH (AID 1616); conditions: S. cerevisiae 75Q-TubH polyglutamine aggregation suppression; stronger effect = higher value
[7] = test system: Neuropilin-2 / VEGF-C interaction (human); assay: inhibitors of NRP2–VEGF-C binding, biochemical, microplate binding format, z-score (AID 743281); conditions: microplate NRP2/VEGF-C binding assay; stronger effect = lower value
[8] = growth inhibition of DIPG glioma cells, dose response, cell-based, SU-DIPG-XIII, MIPE4.0, CellTiter-Glo, qHTS (AID 1347061; cut-off not given, nearly all actives have AC50 up to about 37 µM;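 also: cells exposed to compound for 48 hours before readout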); conditions: SU-DIPG-XIII viability, CellTiter-Glo ATP luminescence
[9] = growth inhibition of DIPG glioma cells, dose response, cell-based, JHH-DIPG-1, MIPE4.0, CellTiter-Glo, qHTS (AID 1347062; cut-off not given, nearly all actives have AC50 up to about 27 µM;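 as to AC50: cells exposed to compound for two days before readout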); conditions: JHH-DIPG-1 viability, CellTiter-Glo ATP luminescence
[10] = growth inhibition of DIPG glioma cells, dose response, cell-based, SU-DIPG-IV, MIPE4.0, CellTiter-Glo, qHTS (AID 1347063; cut-off not given, nearly all actives have AC50 up to about 30 µM;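 also: compound exposure lasted 48 hours before the viability readout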); conditions: SU-DIPG-IV viability, CellTiter-Glo ATP luminescence
[11] = growth inhibition of DIPG glioma cells, dose response, cell-based, SU-DIPG-XVII, MIPE5.0, CellTiter-Glo, qHTS (AID 1347060; cut-off not given, nearly all actives have AC50 up to about 26 µM;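 as to AC50: cells exposed to compound for 48 hours before viability readout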); conditions: SU-DIPG-XVII viability, CellTiter-Glo ATP luminescence
[12] = viability loss in pontine glioma line – cell-based, SU-DIPG-XXV, MIPE5.0, CellTiter-Glo, qHTS, dose response (AID 1347065; cut-off not given, nearly all actives have AC50 up to about 26 µM;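 also: cells exposed to compound for 48 hours before ATP readout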); conditions: CellTiter-Glo ATP luminescence
[13] = JHH-DIPG-1 glioma cell viability, MIPE5.0 library, CellTiter-Glo luminescence, qHTS (AID 1347067; cut-off not given, nearly all actives have AC50 up to about 26 µM;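 also: cells exposed to compound for 48 hours before readout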); conditions: JHH-DIPG-1 glioma viability, CellTiter-Glo ATP luminescence
[14] = SU-DIPG-XXV glioma cell viability, MIPE5.0 library, qHTS (AID 1347068; cut-off not given, nearly all actives have IC50 up to about 30 µM;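 as to IC50: cells exposed to compound for 48 hours before viability readout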)
[15] = test system: Hepatitis C virus NS3 helicase; assay: HCV NS3 helicase inhibitors, primary screen, biochemical, fluorescence polarization, LOPAC1280 library (AID 687035; in the data active = inhibition above about 37%); conditions: Purified HCV NS3 helicase, Cy5-dT15 ssDNA binding fluorescence polarization; stronger effect = higher value; concentration not given here
[16] = Cy5 fluorescence quenching or enhancement artefacts, artefact control for HCV NS3 helicase inhibitor project, biochemical, LOPAC1280 (AID 687037); conditions: Cy5-DNA-NS3h complex fluorescence interference counterscreen
[17] = growth inhibition of DIPG glioma cells, dose response, cell-based, SU-DIPG-XIII, MIPE5.0, CellTiter-Glo, qHTS (AID 1347064; cut-off not given, nearly all actives have AC50 up to about 23 µM;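 as to AC50: cells exposed to compound for 48 hours before the viability read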); conditions: SU-DIPG-XIII viability, CellTiter-Glo ATP luminescence
[18] = inhibitors of Cryptococcus chitosan production, flow cytometry, Cibacron Brilliant Red staining (AID 1347148); conditions: Cryptococcus neoformans chitosan, stronger effect = lower value; at 10 µM unless noted;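 also: compound exposure lasted three days at 37 degrees C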

ATP-dependent translocase ABCB1 (Homo sapiens), sequence (P08183 whole entry, looked up): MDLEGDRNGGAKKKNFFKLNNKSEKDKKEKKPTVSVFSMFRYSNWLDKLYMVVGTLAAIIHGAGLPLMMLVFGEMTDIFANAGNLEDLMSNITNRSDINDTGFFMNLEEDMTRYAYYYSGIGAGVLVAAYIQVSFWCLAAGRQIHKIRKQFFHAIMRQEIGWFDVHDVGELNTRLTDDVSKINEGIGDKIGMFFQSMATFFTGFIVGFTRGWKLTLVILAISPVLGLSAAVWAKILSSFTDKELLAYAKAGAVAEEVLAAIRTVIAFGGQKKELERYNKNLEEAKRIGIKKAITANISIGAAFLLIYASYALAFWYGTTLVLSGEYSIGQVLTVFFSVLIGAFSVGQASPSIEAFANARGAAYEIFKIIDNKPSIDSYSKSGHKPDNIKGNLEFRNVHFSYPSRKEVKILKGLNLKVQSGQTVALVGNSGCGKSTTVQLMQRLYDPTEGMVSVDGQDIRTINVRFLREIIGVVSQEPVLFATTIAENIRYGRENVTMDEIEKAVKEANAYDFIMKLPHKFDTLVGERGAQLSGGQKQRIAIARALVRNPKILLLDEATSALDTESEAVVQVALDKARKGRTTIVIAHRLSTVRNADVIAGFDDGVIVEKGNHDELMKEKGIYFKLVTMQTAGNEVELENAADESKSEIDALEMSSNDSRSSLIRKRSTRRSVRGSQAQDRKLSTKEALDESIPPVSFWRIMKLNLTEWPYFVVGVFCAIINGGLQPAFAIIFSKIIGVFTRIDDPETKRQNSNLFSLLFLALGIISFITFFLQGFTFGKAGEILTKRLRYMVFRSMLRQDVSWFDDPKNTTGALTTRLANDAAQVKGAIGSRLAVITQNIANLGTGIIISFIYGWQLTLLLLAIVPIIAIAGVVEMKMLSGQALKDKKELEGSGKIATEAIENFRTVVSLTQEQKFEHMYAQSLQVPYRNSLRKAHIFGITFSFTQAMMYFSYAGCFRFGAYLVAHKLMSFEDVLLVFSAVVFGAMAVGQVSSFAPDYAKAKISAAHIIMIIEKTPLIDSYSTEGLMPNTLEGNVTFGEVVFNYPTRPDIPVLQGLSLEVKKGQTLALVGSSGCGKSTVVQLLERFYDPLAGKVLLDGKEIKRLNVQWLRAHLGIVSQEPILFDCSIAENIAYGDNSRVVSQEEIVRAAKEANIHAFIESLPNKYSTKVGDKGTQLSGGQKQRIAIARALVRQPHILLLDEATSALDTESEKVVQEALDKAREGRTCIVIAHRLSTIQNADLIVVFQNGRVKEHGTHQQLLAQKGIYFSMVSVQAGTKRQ

Structure (SMILES): COc1ccc2c3c1O[C@H]1C[C@@H](O)C=C[C@@]31CCN(C)C2
- fluorescence slope change [1]: 9.8% (inactive)
- rescue above control [2]: 0.01
- inhibition of aggregation [3]: 91.6%
- glutamate uptake change [4]: 5.19%
- inclusion score [5]: 2
- aggregation suppression score [6]: 1.04
- z-score [7]: 0.00606 (inactive)
- outcome [8]: inactive
- outcome [9]: inactive
- outcome [10]: inactive

Structure (SMILES): C[C@H](CCC(=O)O)[C@H]1CC[C@H]2[C@@H]3[C@@H](O)C[C@@H]4C[C@H](O)CC[C@]4(C)[C@H]3CC[C@]12C
- outcome [11]: inactive
- AC50 [9]: 20.9 µM (active)
- outcome [10]: inactive
- outcome [12]: inactive
- outcome [13]: inactive
- outcome [14]: inactive

Structure (SMILES): C[C@]12CC[C@@H]3c4ccc(O)cc4CC[C@H]3[C@@H]1CC[C@@H]2O
- inhibition [15]: -3% (inactive)
- fluorescence ratio (interference) [16]: 1 (inactive)
- outcome [17]: inactive
- outcome [12]: inactive
- fold fluorescence [18]: 5.13 [at 183.6 µM] (inactive)

Structure (SMILES): CC(=O)O[C@]1(C(C)=O)CC[C@H]2[C@@H]3C[C@H](C)C4=CC(=O)CC[C@]4(C)[C@H]3CC[C@@]21C
- outcome [9]: inactive
- outcome [10]: inactive
- outcome [13]: inactive
- outcome [14]: inactive

Structure (SMILES): CC[C@H](C)C(=O)O[C@H]1CCC=C2C=C[C@H](C)[C@H](CC[C@@H]3C[C@@H](O)CC(=O)O3)[C@H]21
- inhibition [15]: -1% (inactive)
- fluorescence ratio (interference) [16]: 0.9 (inactive)
- z-score [7]: -1.1 (inactive)
- AC50 [11]: 6.61 µM (active)
- AC50 [13]: 23.5 µM (active)

Structure (SMILES): CN(C)CCC(c1ccc(Cl)cc1)c1ccccn1 (stereo not drawn)
- fluorescence slope change [1]: 220% (active)
- rescue above control [2]: 7.64
- inhibition of aggregation [3]: -12.5%
- glutamate uptake change [4]: -7.91%
- inclusion score [5]: 2
- aggregation suppression score [6]: 1.27
- inhibition [15]: -6% (inactive)
- fluorescence ratio (interference) [16]: 0.9 (inactive)
- z-score [7]: 0.208 (inactive)

Structure (SMILES): CCCC1O[C@@H]2C[C@H]3[C@@H]4CCC5=CC(=O)C=C[C@]5(C)[C@H]4[C@@H](O)C[C@]3(C)[C@]2(C(=O)CO)O1 (stereo partly drawn)
- fluorescence slope change [1]: 56.9% (active)
- inhibition [15]: -5% (inactive)
- fluorescence ratio (interference) [16]: 0.9 (inactive)

Structure (SMILES): Nc1ccn([C@@H]2O[C@H](CO)[C@@H](O)C2O)c(=O)n1 (stereo partly drawn)
- z-score [7]: 0.042 (inactive)
- AC50 [11]: 0.263 µM (active)
- outcome [8]: inactive
- outcome [9]: inactive
- outcome [17]: inactive
- outcome [12]: inactive
- outcome [13]: inactive
- outcome [14]: inactive

Structure (SMILES): CN=C(N)NCCC[C@H](N)C(=O)O
- inhibition [15]: 0% (inactive)
- fluorescence ratio (interference) [16]: 1 (inactive)
- z-score [7]: -0.991 (inactive)

Structure (SMILES): Cn1cc[nH]c1=S
- fluorescence slope change [1]: 21.6% (inactive)
- rescue above control [2]: -4.12
- inhibition of aggregation [3]: 48%
- glutamate uptake change [4]: -2.61%
- inclusion score [5]: 2
- aggregation suppression score [6]: 1.46

Structure (SMILES): COc1cc(CNC(=O)CCCC/C=C/C(C)C)ccc1O
- rescue above control [2]: 10.3
- inhibition of aggregation [3]: 71.9%
- glutamate uptake change [4]: -9.59%
- aggregation suppression score [6]: 0.5
- outcome [11]: inactive
- outcome [8]: inactive
- outcome [9]: inactive
- outcome [10]: inactive
- outcome [13]: inactive
- outcome [14]: inactive
- fold fluorescence [18]: 7.26 [at 163.7 µM] (inactive)

Structure (SMILES): CC/C(=C(\c1ccccc1)c1ccc(OCCN(C)C)cc1)c1ccccc1
- fluorescence slope change [1]: 142% (active)
- rescue above control [2]: 2.54
- inhibition of aggregation [3]: 58.9%
- glutamate uptake change [4]: -4.23%
- aggregation suppression score [6]: -0.635
- inhibition [15]: -5% (inactive) and -2% (inactive)
- fluorescence ratio (interference) [16]: 1 (inactive) and 0.9 (inactive)
- AC50 [11]: 17.1 µM (active)
- AC50 [10]: 26.4 µM (active)
- AC50 [17]: 13.5 µM (active)
- AC50 [12]: 19.1 µM (active)
- AC50 [13]: 21.5 µM (active)
- IC50 [14]: 17.1 µM (active)
- fold fluorescence [18]: 8.26 [at 134.6 µM] (inactive)

Structure (SMILES): NCCc1cnc[nH]1
- rescue above control [2]: -5.3
- inhibition of aggregation [3]: 51.2%
- glutamate uptake change [4]: -0.34%
- inclusion score [5]: 2
- aggregation suppression score [6]: 1.08
- inhibition [15]: -3% (inactive)
- fluorescence ratio (interference) [16]: 1 (inactive)
- outcome [11]: inactive
- outcome [8]: inactive
- outcome [9]: inactive
- outcome [17]: inactive
- outcome [12]: inactive
- outcome [13]: inactive
- outcome [14]: inactive
- fold fluorescence [18]: 5.22 [at 449.9 µM] (inactive)

Structure (SMILES): CCCCCCCCCCCC1=C(O)C(=O)C=C(O)C1=O
- outcome [8]: inactive
- AC50 [10]: 0.0526 µM (active)
- outcome [14]: inactive

Structure (SMILES): O=c1cc(-c2ccc(O)cc2)oc2cc(O)cc(O)c12
- rescue above control [2]: 2.14
- inhibition of aggregation [3]: -7.84%
- glutamate uptake change [4]: -6.97%
- inclusion score [5]: 1.5
- aggregation suppression score [6]: 1.4
- inhibition [15]: -1% (inactive)
- fluorescence ratio (interference) [16]: 1 (inactive)
- AC50 [11]: 16.6 µM (active)
- AC50 [9]: 2.35 µM (active)
- AC50 [10]: 2.96 µM (active)
- AC50 [17]: 16.6 µM (active)

Structure (SMILES): CN1C[C@H](C(=O)N[C@]2(C)O[C@@]3(O)[C@@H]4CCCN4C(=O)[C@H](Cc4ccccc4)N3C2=O)C[C@@H]2c3cccc4[nH]cc(c34)C[C@H]21
- fluorescence slope change [1]: 122% (active)
- rescue above control [2]: 4.53
- inhibition of aggregation [3]: 29.7%
- glutamate uptake change [4]: 15.4%
- aggregation suppression score [6]: 1.29
- inhibition [15]: -3% (inactive)
- fluorescence ratio (interference) [16]: 1 (inactive)

Structure (SMILES): O=C(O)c1cccnc1C(=O)O
- rescue above control [2]: 5.37
- inhibition of aggregation [3]: 58.6%
- glutamate uptake change [4]: -5.4%
- inclusion score [5]: 2
- aggregation suppression score [6]: 1.12
- inhibition [15]: -2% (inactive)
- fluorescence ratio (interference) [16]: 1 (inactive)

Structure (SMILES): CCCCOc1cc(CC2CNC(=O)N2)ccc1OC (stereo not drawn)
- inhibition [15]: -2% (inactive)
- fluorescence ratio (interference) [16]: 1 (inactive)

Structure (SMILES): COc1c(C)c2c(c(O)c1C/C=C(\C)CCC(=O)O)C(=O)OC2
- rescue above control [2]: 6.21
- inhibition of aggregation [3]: 35%
- glutamate uptake change [4]: -2.33%
- inclusion score [5]: 1
- aggregation suppression score [6]: 0.18
- AC50 [11]: 0.742 µM (active)
- fold fluorescence [18]: 7.43 [at 156.1 µM] (inactive)

Structure (SMILES): O=c1cc(-c2ccccc2)oc2cc(O)c(O)c(O)c12
- outcome [8]: inactive
- outcome [10]: inactive

Structure (SMILES): COc1cc2c(cc1OC)[C@@H]1C(=O)c3ccc4c(c3O[C@@H]1CO2)C=CC(C)(C)O4
- AC50 [8]: 23.5 µM (active)
- AC50 [13]: 18.6 µM (active)
- outcome [14]: inactive

Structure (SMILES): CN(C)CCN(Cc1cccs1)c1ccccn1
- rescue above control [2]: -13.2
- inhibition of aggregation [3]: 81.4%
- glutamate uptake change [4]: -6.5%
- inclusion score [5]: 2
- aggregation suppression score [6]: 1.19
- inhibition [15]: -1% (inactive)
- fluorescence ratio (interference) [16]: 1 (inactive)
